Reference: PMC6753376

These substances were tested against Ubiquitin C-terminal hydrolase RPN11 (UniProt P43588) (assay: cross-link between two proteins; cross-linking mass spectrometry).

Listed as a hit, yes:
26S proteasome regulatory subunit RPN10, P38886
26S proteasome regulatory subunit RPN1, P38764
26S proteasome regulatory subunit 6B homolog, P33298
26S proteasome regulatory subunit RPN2, P32565

What follows are substances tested against Ubiquitin carboxyl-terminal hydrolase 6 (UniProt P43593) in the same assay as above.

Listed as a hit, yes:
26S proteasome regulatory subunit 7 homolog, P33299
26S proteasome regulatory subunit 4 homolog, P40327
26S proteasome regulatory subunit RPN1, P38764
